# Measurements as given in PubChem BioAssay AID2496 (Sanford-Burnham Center for Chemical Genomics, 2010).
# Activity calls are given as the source filed them. No stated cut-off is given here; in the data, active means IC50 below about 40 µM; inactive means the rest.
# Assay: HTRF spectral interference by compounds, SAR follow-up, artefact control, biochemical, fluorescence ratio (AID 2496)
# Details: HTRF spectral interference counter-screen
structure (smiles),measurement,value
O=C(c1ccc2nc(-c3ccco3)c(-c3ccco3)nc2c1)N1CCC2(CC1)OCCO2,IC50,> 50 µM (inactive)
